Measurements reported in PubChem BioAssay.
For part of these data: Entries with a potency or affinity are not part of this list. Calls of active or inactive are those of the source. Unless noted, how the calls were made is not given here.

What was measured:
[1] = antimalarial activity against Dd2 strain (AID 2302;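 active means growth inhibition above 50% at the single 2 µM test dose, taken to imply half-maximal potency below 2 µM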;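 further: 0% = DMSO untreated growth and 100% = chloroquine plus artemisinin killed control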); settings: P. falciparum Dd2 in RBCs, LDH growth readout, 72 h; at 2 µM; active compounds read high
[2] = HepG2 cytotoxicity, primary screen, cytotoxicity control for P. falciparum antimalarial project, cell-based, ATP luminescence (AID 2303;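 active means inhibition above 50%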;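 further: 0% = DMSO wells and 100% = digitonin-killed cells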); settings: HepG2 viability, 24-48 h, at 10 µM, active compounds read high
[3] = target: L-lactate dehydrogenase (Plasmodium falciparum (isolate CDC / Honduras)) (UniProt Q27743); assay: PfLDH activity inhibition – cell lysate, 3D7 strain, counter-screen for P. falciparum growth inhibition project (AID 2304);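 further: 0% = vehicle and 100% = reference inhibitor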; settings: P. falciparum 3D7 crude extract, LDH APAD/NBT absorbance; at 2 µM; active compounds read high
[4] = inhibition of 3D7 malaria parasite growth – strain 3D7 (AID 2306);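 further: 0% = DMSO wells and 100% = chloroquine plus artemisinin control wells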; settings: P. falciparum 3D7 erythrocytic growth, LDH absorbance, 72 h; at 2 µM; active compounds read high
[5] = target: Calcium-dependent protein kinase 1 (Plasmodium falciparum (isolate 3D7)) (UniProt P62344); assay: PfCDPK1 kinase inhibitors, biochemical, TCAMS library (AID 1159585; cut-off not given, nearly all actives have IC50 up to about 0.98 µM;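 further: inhibitors leave more ATP so luminescence rises with inhibition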); settings: recombinant PfCDPK1, Kinase-Glo ATP depletion luminescence
[6] = target: Plasmodium falciparum protein kinase 6 (PK6, PF3D7_1337100) (UniProt Q8IDW1); assay: PfPK6 kinase inhibitors, biochemical, TCAMS library (AID 1159586); settings: recombinant PfPK6, Kinase-Glo ATP depletion luminescence
[7] = target: Protein kinase 7 (PK7), Plasmodium falciparum 3D7 (PF3D7_0213400) (UniProt Q7YTF7); assay: inhibition of Plasmodium PK7 catalytic activity – biochemical, TCAMS antimalarial set, Kinase-Glo luminescence (AID 1159587); settings: recombinant PfPK7, Kinase-Glo ATP depletion luminescence
[8] = target: Calcium-dependent protein kinase 4 (Plasmodium falciparum (isolate 3D7)) (UniProt Q8IBS5); assay: PfCDPK4 kinase inhibitors, biochemical, TCAMS library (AID 1159588; cut-off not given, nearly all actives have IC50 up to about 0.91 µM); settings: recombinant PfCDPK4, Kinase-Glo ATP depletion luminescence
Sequence of Calcium-dependent protein kinase 4 (Plasmodium falciparum (isolate 3D7)) (Q8IBS5 whole entry, looked up): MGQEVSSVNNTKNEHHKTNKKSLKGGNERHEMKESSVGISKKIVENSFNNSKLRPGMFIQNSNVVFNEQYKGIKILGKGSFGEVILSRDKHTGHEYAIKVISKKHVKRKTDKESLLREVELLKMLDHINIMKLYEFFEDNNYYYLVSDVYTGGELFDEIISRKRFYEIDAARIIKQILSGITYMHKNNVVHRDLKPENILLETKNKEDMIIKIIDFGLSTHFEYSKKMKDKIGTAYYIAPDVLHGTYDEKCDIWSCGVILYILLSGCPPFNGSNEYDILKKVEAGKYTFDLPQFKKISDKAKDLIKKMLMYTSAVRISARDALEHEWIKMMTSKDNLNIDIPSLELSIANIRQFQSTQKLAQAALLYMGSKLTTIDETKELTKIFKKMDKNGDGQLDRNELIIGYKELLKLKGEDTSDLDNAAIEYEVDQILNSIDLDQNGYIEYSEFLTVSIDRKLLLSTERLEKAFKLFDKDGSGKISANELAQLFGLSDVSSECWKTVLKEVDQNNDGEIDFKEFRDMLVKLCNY

Sequence of L-lactate dehydrogenase (Plasmodium falciparum (isolate CDC / Honduras)) (Q27743 whole entry, looked up): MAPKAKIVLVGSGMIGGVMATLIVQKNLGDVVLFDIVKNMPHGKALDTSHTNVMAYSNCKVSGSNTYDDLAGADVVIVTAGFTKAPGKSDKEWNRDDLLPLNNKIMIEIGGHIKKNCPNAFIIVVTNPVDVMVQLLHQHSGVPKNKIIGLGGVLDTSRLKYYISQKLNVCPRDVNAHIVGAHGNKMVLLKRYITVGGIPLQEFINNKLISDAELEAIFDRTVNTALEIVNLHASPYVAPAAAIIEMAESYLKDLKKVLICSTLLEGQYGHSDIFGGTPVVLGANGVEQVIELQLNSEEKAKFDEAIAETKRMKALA
Sequence of Protein kinase 7 (PK7), Plasmodium falciparum 3D7 (PF3D7_0213400) (Q7YTF7 1-343): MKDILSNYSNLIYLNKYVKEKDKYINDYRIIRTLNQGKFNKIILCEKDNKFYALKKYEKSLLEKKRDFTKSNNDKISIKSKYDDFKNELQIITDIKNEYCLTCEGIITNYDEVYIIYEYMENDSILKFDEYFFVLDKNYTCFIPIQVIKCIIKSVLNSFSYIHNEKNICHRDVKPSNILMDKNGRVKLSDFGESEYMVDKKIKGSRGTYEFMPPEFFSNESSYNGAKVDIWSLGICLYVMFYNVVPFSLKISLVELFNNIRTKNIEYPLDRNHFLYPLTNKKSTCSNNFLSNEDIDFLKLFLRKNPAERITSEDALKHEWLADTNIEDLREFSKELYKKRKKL
Sequence of Calcium-dependent protein kinase 1 (Plasmodium falciparum (isolate 3D7)) (P62344 whole entry, looked up): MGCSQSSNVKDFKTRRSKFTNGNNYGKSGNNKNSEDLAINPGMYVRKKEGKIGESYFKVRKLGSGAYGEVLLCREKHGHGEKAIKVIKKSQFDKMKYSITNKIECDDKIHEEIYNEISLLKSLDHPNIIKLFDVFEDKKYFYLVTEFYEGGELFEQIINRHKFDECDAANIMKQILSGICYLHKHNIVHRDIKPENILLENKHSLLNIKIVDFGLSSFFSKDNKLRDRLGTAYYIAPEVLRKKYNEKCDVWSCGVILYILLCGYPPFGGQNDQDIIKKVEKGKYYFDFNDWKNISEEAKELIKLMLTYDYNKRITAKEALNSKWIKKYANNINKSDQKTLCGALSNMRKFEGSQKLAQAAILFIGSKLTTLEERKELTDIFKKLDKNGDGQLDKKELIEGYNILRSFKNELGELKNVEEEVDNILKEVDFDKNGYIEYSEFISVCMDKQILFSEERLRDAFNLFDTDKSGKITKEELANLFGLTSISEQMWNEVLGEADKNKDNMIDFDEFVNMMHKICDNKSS
Sequence of Plasmodium falciparum protein kinase 6 (PK6, PF3D7_1337100) (Q8IDW1 1-305): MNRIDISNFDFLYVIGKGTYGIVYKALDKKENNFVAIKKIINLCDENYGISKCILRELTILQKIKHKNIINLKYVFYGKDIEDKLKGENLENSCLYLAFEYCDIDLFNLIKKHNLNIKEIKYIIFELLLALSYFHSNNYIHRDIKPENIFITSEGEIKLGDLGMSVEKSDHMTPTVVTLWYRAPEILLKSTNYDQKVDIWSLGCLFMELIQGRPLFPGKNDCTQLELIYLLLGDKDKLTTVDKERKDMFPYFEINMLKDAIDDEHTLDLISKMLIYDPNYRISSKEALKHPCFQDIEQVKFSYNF

Row | SMILES | growth inhibition [1] | inhibition [2] | inhibition [3] | growth inhibition [4] | outcome [5] | outcome [6] | outcome [7] | outcome [8]
1 | O=C(Nc1ccc(Cl)cc1)N1CCN(C2CCCCC2)CC1 | -6% (inactive) | 17% (inactive) | -3% (inactive) | 93% (active) | inactive | inactive | inactive | inactive
2 | Cn1c(=N)n(CC(=O)N2CCc3ccc(Cl)cc3C2Cc2ccc(Cl)c(Cl)c2)c2ccccc21 (configuration not stated) | 52% (active) | 99% (active) | -1% (inactive) | 102% (active) | inactive | inactive | inactive | inactive
3 | Cc1nnsc1C(=O)Nc1cccc(-c2cccc(-c3nc4ccccc4[nH]3)c2)c1 | 34% (inactive) | 14% (inactive) | 1% (inactive) | 100% (active) | inactive | inactive | inactive | inactive
4 | FC(F)(F)c1ccc2nc(-c3cccc(-c4cccc(CNCC5CCCO5)c4)c3)[nH]c2c1 (configuration not stated) | 96% (active) | 23% (inactive) | -2% (inactive) | 100% (active) | inactive | inactive | inactive | inactive
5 | Cc1ccc(-c2nnc(Nc3ccc(C(=O)N4CCCCC4)cc3)c3ccccc23)cc1S(=O)(=O)NCC1CCCO1 (configuration not stated) | 99% (active) | -5% (inactive) | -4% (inactive) | 99% (active) | inactive | inactive | inactive | inactive
6 | O=S(=O)(Nc1cccc(CCN2CCC(N3CCCCC3)CC2)c1)c1cccc(C(F)(F)F)c1 | 13% (inactive) | 25% (inactive) | -1% (inactive) | 101% (active) | inactive | inactive | inactive | inactive
7 | Cc1cc(C)c(C(=O)Nc2ccc3nc(C)cc(N)c3c2)c(C)c1 | 14% (inactive) | 12% (inactive) | 4% (inactive) | 84% (active) | inactive | inactive | inactive | inactive
8 | Oc1ccc(-c2ccccc2)cc1CN1CCCCC1 | 70% (active) | 3% (inactive) | -1% (inactive) | 93% (active) | inactive | inactive | inactive | inactive
9 | CN(CCCNCc1cccc2ccccc12)CCCNCc1cccc2ccccc12 | 94% (active) | 93% (active) | -3% (inactive) | 100% (active) | inactive | inactive | inactive | inactive
10 | COc1ccccc1CNc1ccnc(N2CC(Oc3ccc(F)cc3)C2)n1 | 95% (active) | 2% (inactive) | -4% (inactive) | 97% (active) | inactive | inactive | inactive | inactive
11 | Cc1cc(N[C@@H](Cc2ccccc2)C(=O)NCCc2ccccc2)nc(NCCOc2ccccc2)n1 | 14% (inactive) | 10% (inactive) | -3% (inactive) | 95% (active) | inactive | inactive | inactive | inactive
12 | O=C(Nc1cccc(OC2CCN(Cc3ccccc3)CC2)c1)Nc1cccc([N+](=O)[O-])c1 | 48% (inactive) | 10% (inactive) | 0% (inactive) | 101% (active) | inactive | inactive | inactive | inactive
13 | c1ccc2[nH]c(-c3ccc(-c4ccc(CNC5CC5)cc4)s3)nc2c1 | 19% (inactive) | 25% (inactive) | -7% (inactive) | 91% (active) | inactive | inactive | inactive | inactive
14 | c1cc(CN2CCN(CCN3CCOCC3)CC2)cc(-c2ccc(-c3nc4ccccc4[nH]3)cc2)c1 | 100% (active) | 23% (inactive) | -8% (inactive) | 100% (active) | inactive | inactive | inactive | inactive
15 | O=C(CCN(Cc1ccco1)c1nc(-c2ccc(F)cc2)nc2ccccc12)NC1CC1 | 54% (active) | -12% (inactive) | 4% (inactive) | 94% (active) | inactive | inactive | inactive | inactive
16 | O=c1cc(NCCC(CNCc2ccc(Br)o2)NCc2cc(Br)cc(Br)c2)[nH]c2ccccc12 (configuration not stated) | 90% (active) | 2% (inactive) | 6% (inactive) | 98% (active) | inactive | inactive | inactive | inactive
17 | CC(Cl)=CCc1c(C)[nH]c2c(ccc3ccccc32)c1=O | 96% (active) | 24% (inactive) | 8% (inactive) | 96% (active) | inactive | inactive | inactive | inactive
18 | COc1ccc2ccc(F)c(CC(=O)N3CCOC(CNCc4cccc(-c5ccc(F)cc5)n4)C3)c2n1 (configuration not stated) | 1% (inactive) | 5% (inactive) | 6% (inactive) | 92% (active) | inactive | inactive | inactive | inactive
19 | N=c1c(C(=O)NCc2ccccc2)cc2c(=O)n3ccccc3nc2n1CCc1ccccc1 | 25% (inactive) | 5% (inactive) | -6% (inactive) | 99% (active) | inactive | inactive | inactive | inactive
20 | Cc1cccc(Nc2nc(C)cc(N3CCCN(CC4CCCCC4)CC3)n2)c1 | 21% (inactive) | 20% (inactive) | -2% (inactive) | 83% (active) | inactive | inactive | inactive | inactive

Row | SMILES | growth inhibition [1] | inhibition [2] | inhibition [3] | growth inhibition [4] | outcome [5] | outcome [6] | outcome [7] | outcome [8]
21 | Cc1cc(CN2CCC(N3CC(c4ccccc4)(c4ccccc4)OCC3=O)C2)ccc1O (configuration not stated) | 52% (active) | 3% (inactive) | 3% (inactive) | 89% (active) | inactive | inactive | inactive | inactive
22 | Cc1cccc(S(=O)(=O)Nc2cccc(CCN3CCC(N4CCCCC4)CC3)c2)c1 | 13% (inactive) | 15% (inactive) | -2% (inactive) | 87% (active) | inactive | inactive | inactive | inactive
23 | Cc1ccc2nc(N(CCCn3ccnc3)C(=O)C=Cc3cccs3)sc2c1 | 57% (active) | 22% (inactive) | 0% (inactive) | 100% (active) | inactive | inactive | inactive | inactive
24 | CCn1cc(-c2cc(C(=O)Nc3ccc(OC)cc3C)c3ccccc3n2)c(C)n1 | 100% (active) | -5% (inactive) | 2% (inactive) | 97% (active) | inactive | inactive | inactive | inactive
25 | Cc1cc(NCCC(=O)NCc2cccc(F)c2)nc(NCCc2ccc(F)cc2)n1 | 2% (inactive) | 0% (inactive) | -1% (inactive) | 89% (active) | inactive | inactive | inactive | inactive
26 | Cc1ccc2[nH]c3c(NCCCN4CCOCC4)ncnc3c2c1 | 9% (inactive) | -1% (inactive) | -3% (inactive) | 101% (active) | inactive | inactive | inactive | inactive
27 | Cc1[nH]c(C)c(-c2ccc(OCc3ccc(OC(F)(F)F)cc3)nc2)c(=O)c1Br | 97% (active) | 10% (inactive) | 7% (inactive) | 98% (active) | inactive | inactive | inactive | inactive
28 | Cc1cc2c(cc1C(F)(F)F)N(C(=O)Nc1ccc(C(=O)NC3CCN(Cc4ccccc4)C3)cc1)CC2 (configuration not stated) | 48% (inactive) | 19% (inactive) | -6% (inactive) | 100% (active) | inactive | inactive | inactive | inactive
29 | C=CCOC(=O)O[C@@H]1[C@@H](OC(=O)OCC=C)[C@@H](OC)O[C@H](COC(c2ccccc2)(c2ccccc2)c2ccccc2)[C@H]1OC(=O)OCC=C | 96% (active) | 5% (inactive) | 2% (inactive) | 95% (active) | inactive | inactive | inactive | inactive
30 | CCOC(=O)c1cc(C(=O)NCCCCN2CCC(c3ccc(CC)cc3OCC)CC2)ccc1-c1ccc(C(F)(F)F)cc1 | 71% (active) | 74% (active) | -1% (inactive) | 99% (active) | inactive | inactive | inactive | inactive
31 | Cc1[nH]c(C)c(-c2ccc(-c3ccc(OC(F)(F)F)cc3)cc2)c(=O)c1Cl | 97% (active) | 24% (inactive) | 1% (inactive) | 98% (active) | inactive | inactive | inactive | inactive
32 | Cc1cnc(CS(=O)c2nc3ccc(C(F)(F)F)cc3[nH]2)cc1OCc1ccccc1 (configuration not stated) | 76% (active) | -7% (inactive) | -2% (inactive) | 93% (active) | inactive | inactive | inactive | inactive
33 | Cc1noc(C)c1-c1ccc2c(Nc3ccc(C(F)(F)F)cc3)c(C(N)=O)cnc2c1 | 95% (active) | 1% (inactive) | 6% (inactive) | 100% (active) | inactive | inactive | inactive | inactive
34 | O=C(c1cc(-c2cccs2)[nH]n1)N1CCN(S(=O)(=O)c2ccc(Cl)s2)CC1 | 80% (active) | 20% (inactive) | 1% (inactive) | 84% (active) | inactive | inactive | inactive | inactive
35 | CCCN(CCC)CCCOc1ccc(C(=O)c2c(-c3ccc(OCCCN(CCC)CCC)cc3)oc3ccc(Cl)cc23)cc1 | 95% (active) | 100% (active) | -8% (inactive) | 96% (active) | inactive | inactive | inactive | inactive
36 | COCCN1CCC(N(CC2(O)CCN(c3ccc(C(F)(F)F)cc3)CC2)C(=O)Cn2c(SCc3cccc(F)c3F)cc(=O)c3ccccc32)CC1 | 75% (active) | 29% (inactive) | 5% (inactive) | 94% (active) | inactive | inactive | inactive | inactive
37 | CC(C)c1ccc(NC(=O)NC2CCN(CCCCCN(C)C(=O)/C=C/c3ccc(Cl)c(Cl)c3)C2)cc1 (configuration not stated) | 3% (inactive) | 28% (inactive) | -2% (inactive) | 99% (active) | inactive | inactive | inactive | inactive
38 | CCOC(=O)c1ccc(NC(=O)Nc2cccc(-c3ccc(-c4nc5c(C)cccc5[nH]4)s3)c2)cc1 | 99% (active) | 44% (inactive) | 4% (inactive) | 100% (active) | inactive | inactive | inactive | inactive
39 | COc1cc(C2CCN(CCCCNC(=O)c3ccc(NC(=O)c4ccc(Cl)c(Cl)c4)cc3)CC2)ccc1OC(C)C | 96% (active) | 45% (inactive) | -5% (inactive) | 101% (active) | inactive | inactive | inactive | inactive
